Hits are enriched below; roughly 3.5% of the tested compounds scored in any of these assays.
GPR151 activ – human GPR151 activation; AID 1508602; Q8TDV0; activation, % at 11.2 µM; 650,000 compounds, 1% hits; PathHunter beta-arrestin GPR151 cells, luminescence; in the data active = activation above about 4.9%;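 note: 0% = median of compound wells and 100% = cells with positive control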
FBW7 act – activators of human E3 ligase FBW7. Q969H0. AlphaScreen FBW7–phospho-cyclin E peptide binding, activator screen. normalized activity (activation), % at 26.1 µM. 650,000 compounds, 0.13% hits; in the data active = normalized activity above about 1.9%;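 note: purified mutant Fbw7 with reduced substrate affinity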
TEAD-YAP block – TEAD-YAP interaction inhibition | AID 1259422 | HEK-TIYL cells, TEAD-Gal4/YAP UAS-luciferase luminescence | inhibition, % at 9.12 µM | 640,000 compounds, 1.4% hits; in the data active = inhibition above about 32%;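 note: 0% = median of test compound wells and 100% = reference inhibitor wells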
MITF inh – inhibitors of human MITF; inhibition, % at 2.6 µM; O75030; 650,000 compounds, 0.91% hits; AlphaScreen MITF homodimerization, bead proximity signal; in the data active = inhibition above about 50%;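 note: 0% = vehicle wells with protein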
Target sequence (O75030 whole entry, looked up): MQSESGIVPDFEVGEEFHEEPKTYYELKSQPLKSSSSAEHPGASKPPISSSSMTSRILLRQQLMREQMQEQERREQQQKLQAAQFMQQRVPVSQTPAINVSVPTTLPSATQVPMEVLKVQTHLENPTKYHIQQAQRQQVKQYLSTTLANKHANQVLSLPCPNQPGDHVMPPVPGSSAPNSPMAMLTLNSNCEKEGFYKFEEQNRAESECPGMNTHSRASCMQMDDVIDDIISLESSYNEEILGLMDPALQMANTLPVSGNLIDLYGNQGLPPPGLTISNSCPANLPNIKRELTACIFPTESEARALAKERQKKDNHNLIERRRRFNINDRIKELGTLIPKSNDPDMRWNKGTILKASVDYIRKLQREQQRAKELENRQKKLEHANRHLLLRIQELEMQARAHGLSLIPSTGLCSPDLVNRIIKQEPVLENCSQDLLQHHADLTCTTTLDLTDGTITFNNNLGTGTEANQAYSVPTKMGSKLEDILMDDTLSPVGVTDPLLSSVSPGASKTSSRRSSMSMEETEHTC
MITF confirm – confirmation of human MITF inhibitors. AID 1259372. shares compounds with MITF inh. 4,700 compounds, 16% hits. AlphaScreen MITF homodimerization, biotin/His-MITF beads. inhibition, % at 2.6 µM;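 active = inhibition above a cutoff derived from the DMSO control wells, cut at about 28% in these data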;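 note: 0% = MITF dimer wells with DMSO only; inhibitors lower the bead chemiluminescence by keeping MITF from dimerizing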
AlphaScreen DR – counter-screen: compounds optically interfering with AlphaScreen. shares compounds with MITF inh. AlphaScreen optical interference counterscreen, cell-free. IC50, µM. 480 compounds, 6% hits; call rule not given here
AlphaScreen intf2 – counter-screen: compounds optically interfering with AlphaScreen; shares compounds with MITF inh; inhibition, % at 2.6 µM; 4,700 compounds, 7.6% hits; AID 1259376; LysRS AlphaScreen counterscreen, signal interference, triplicate;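 active = inhibition above a cutoff derived from the DMSO control wells, cut at about 30% in these data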
The depositor's hits bear a star; x = no result shown.

SMILES	GPR151 activ	FBW7 act	TEAD-YAP block	MITF inh	MITF confirm	AlphaScreen intf2	others
O=C(NNC(=S)Nc1cccc([N+](=O)[O-])c1)c1ccccn1	-1	-2	-12	115*	116*	100*
Oc1c(Cl)cc(CN2CCCCC2)c2cccnc12	1	-1	83*	110*	110*	101*
COC(=O)/C(=C/c1cccc([N+](=O)[O-])c1)NC(=O)c1ccc(C(C)(C)C)cc1	0	0	5	3	x	x
CCc1nc(-c2ccccc2)c2ccccn12	2	0	2	55*	9	14
COc1ccc(OC)c(NC(=O)CN2CCN(Cc3ccccc3)CC2)c1	2	0	6	62*	8	16
Cc1ccc(SCCCCN2CCNCC2)cc1	1	0	-28	61*	27	-3
COc1ccc(CNC(=O)c2cnn3c(C)c(Cc4cccc(Cl)c4)c(C)nc23)cc1	1	0	21	7	x	x
Cc1c(C(=O)NC2CCCCC2)sc2ncnc(N3CCCCC3)c12	3	0	-2	1	x	x
COc1cc(C(=O)/C(=C/c2ccc(C)cc2)c2nc3ccccc3o2)cc(OC)c1OC	-1	0	5	-11	x	x
O=[N+]([O-])c1ccc(CN2CCN(Cc3ccc4c(c3)OCO4)CC2)s1	1	0	4	56*	7	4
CC(C)(C)c1ccc(C2=N/C(=C\c3ccccc3Cl)C(=O)O2)cc1	0	0	1	-2	x	x
COC(=O)c1nnn(CC(=O)Nc2ccc(OC)cc2)c1C(=O)OC	0	0	8	-5	x	x
CCSc1ccccc1C(=O)NCc1ccc2c(c1)OCO2	-1	0	10	75*	8	17
CCn1c2ccccc2c2cc(CN3CCN(Cc4ccc(C(F)(F)F)cc4)CC3)ccc21	4	0	-7	54*	17	20
COC(=O)c1sc2nc(N)c(C#N)c(-c3ccc(Cl)cc3)c2c1N	0	0	3	5	x	x
O=C1N(c2ccccc2)C(c2ccccc2F)C1(F)F (stereo unspecified)	1	0	0	2	x	x
COC(=O)c1c(OCc2ccccn2)cc(=O)n2c1CCN(C(=O)c1ccccc1C)CC2	-1	0	-1	-15	x	x
O=[N+]([O-])c1ccc(Sc2nc3ccccc3s2)cc1	-1	0	2	7	x	x
Cc1ccc(-c2nnc3s/c(=C\c4ccco4)c(=O)n23)cc1	-1	0	10	64*	75*	-6	AlphaScreen DR=>6.5
CCOc1ccc(N(C(C)C(=O)Nc2c(C)cccc2C)S(C)(=O)=O)cc1 (stereo unspecified)	-1	0	2	-9	x	x
CCN1CCN(CCCCOc2cccc(C(F)(F)F)c2)CC1	0	0	10	64*	7	7
CCN1CCN(CCOc2cccc(C(C)=O)c2)CC1	2	-1	13	66*	8	8
CC(=O)N(CN1C(=O)C2C3c4ccccc4C(c4ccccc43)C2C1=O)c1ccccc1C (stereo unspecified)	0	0	4	12	x	x
CCOC(=O)CS(=O)(=O)c1ccc(C(=O)N2CCN(c3cc(C)ccc3C)CC2)cc1[N+](=O)[O-]	3	0	-17	3	x	x
CCCN1C(=O)c2ccc(C(=O)Nc3ccccc3I)cc2C1=O	-2	0	7	7	x	x
SMILES	GPR151 activ	FBW7 act	TEAD-YAP block	MITF inh	MITF confirm	AlphaScreen intf2	others
COc1cc(OC)c(OC)cc1CNc1cccc(C)c1	-1	0	1	52*	-6	0
CCN1CCN(CCCCOc2ccc(C)cc2I)CC1	-1	1	5	53*	9	15
COc1ccccc1N1CCN(c2nc3ccc(C)cc3n3cnnc23)CC1	3	0	-5	-6	x	x
CCn1c2ccccc2c2cc(CN3CCN(Cc4cc(OC)c(OC)cc4OC)CC3)ccc21	-1	0	-6	69*	13	21
O=S(=O)(c1cccs1)N1CCc2nc(-c3ccccn3)nc(N3CCCCC3)c2C1	0	0	10	-13	x	x
O=C(Nc1ccccn1)C1CCN(C(=O)NCc2cccs2)CC1	2	0	-15	1	x	x
COc1cc(C(=O)Nc2cccnc2)ccc1OCc1ccccc1Cl	0	0	-2	74*	-3	-2
C=C(C)CSc1nnc2n(-c3ccccc3C)c(=O)c3c4c(sc3n12)CCCC4	0	0	5	70*	-3	-3
Cc1ccc(C2=N/C(=C/c3ccc(OCC(=O)O)cc3)C(=O)O2)cc1	-1	0	10	15	x	x
O=C1S/C(=C\c2ccco2)C(=O)N1c1ccccc1Cl	2	0	8	78*	79*	-7	AlphaScreen DR=>6.5
O=C(C1CCCN(Cc2ccco2)C1)N1CCCCCC1 (stereo unspecified)	3	0	2	54*	5	-2
Cc1nnc(CNC(=O)c2ccc(-n3cccc3)cc2)o1	1	0	12	55*	55*	16	AlphaScreen DR=>6.5
Clc1ccc(Cl)c(OCCCCN2CCNCC2)c1	0	0	3	5	x	x
O=C(CN1CCN(Cc2nc3ccccc3[nH]2)CC1)Nc1ccccc1	1	0	13	9	x	x
Cc1cc(C(=O)N2CCC(n3nccc3NC(=O)CCc3ccccc3)CC2)c(C)o1	0	0	-7	-13	x	x
CC(C)Oc1ccccc1/C=C1/SC(N2CCN(C)CC2)=NC1=O	-1	0	-8	-7	x	x
CC(C)(C)c1cc(Cl)ccc1OCCN1CCNCC1	1	0	-6	59*	-20	10
CC(Sc1nc2ccccc2o1)C(=O)O (stereo unspecified)	-2	2	-25	64*	3	10
O=C(c1cc(Cl)cc(Cl)c1)N1CCCCC1	1	1	-4	62*	-15	-6
C=C(C)C(=O)Nc1sc(C)c(-c2ccccc2)c1C(N)=O	1	0	-15	12	x	x
CCOc1cc(CN2CCN(Cc3c[nH]c4ccccc34)CC2)ccc1OC	1	0	15	60*	-8	0
O=[N+]([O-])c1ccc(Nc2nc(-c3ccncc3)cs2)cc1	0	0	-15	51*	-6	-2
NC(=O)CSc1ccc(-c2ccccn2)nn1	0	0	-3	82*	73*	94*
NC(=O)c1ccccc1NC(=O)Cc1cccs1	0	0	3	2	x	x
COc1ccc(N(CC(N)=O)S(=O)(=O)c2ccc(C)cc2)cc1Cl	1	0	8	5	x	x
CCN1C(=O)NC(c2cc(Br)ccc2OC)C(C(=O)OC)=C1C (stereo unspecified)	4	0	4	59*	2	8
COC(=O)c1ccc(C2C3(C#N)C(N)=NC(OC)(OC)C23C#N)cc1 (stereo unspecified)	-1	0	4	13	x	x

Screening data deposited in PubChem BioAssay by The Scripps Research Institute Molecular Screening Center.
